# According to PubChem BioAssay (NCATS):
# Values joined by “and” are separate entries in the source; they are usually repeats but may differ in a detail not shown here. Equal values may be shown once. A number with no mark means an inactive call. Inconclusive results are not listed. Active and inactive are the calls of the source. Unless noted, the call rests on the fitted dose curve; in most records, active means well fitted curve in the direction sought with a large enough effect; inconclusive means small, poorly fitted or top-dose-only effect, or another doubt; inactive means no such curve, though single readings can be large; an effect the other way counts as inactive or inconclusive.
# What was measured:
# [1] = Drug repurposing screens with cells derived from glioblastoma tumor samples (AID 1345199); conditions: GBM patient neurospheres viability, ATP luminescence, 48 h; further: nearly all actives have a fitted effect of over 40% in size; further: potency means the concentration at half of the fitted maximal effect; on activity, negative = cell killing: on the % scale 0 is the no-effect control and ±100 the full control effect
# Procedure, shortened: (§1)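 Four patient lines of CD133+ GBM neurospheres were screened at several concentrations; hits were retested in those lines plus three slower-growing GBM lines, using 48-hour treatment and ATP-based viability.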
# astro = control astrocytes; test: as above; conditions: viability, ATP luminescence, 48 h; series mostly up to 45.9 µM
# Procedure, shortened: as §1
# [2] = qHTS assay for small molecule activators of the human pregnane X receptor (PXR) signaling pathway (AID 720659; call rule not given here; further: 0% is about no effect); conditions: DPX-2 HepG2 CYP3A4-luciferase, 24 h; series mostly up to 92.3 µM
# [3] = target: Nuclear receptor subfamily 1 group I member 2 (Rattus norvegicus) (UniProt Q9R1A7); test: qHTS assay for small molecule activators of the rat pregnane X receptor (rPXR) signaling pathway (AID 651751; call rule not given here; further: 0% is about no effect); conditions: rPXR reporter cells, luciferase (One-Glo), 24 h
# Sequence of Nuclear receptor subfamily 1 group I member 2 (Rattus norvegicus) (Q9R1A7 whole entry, looked up): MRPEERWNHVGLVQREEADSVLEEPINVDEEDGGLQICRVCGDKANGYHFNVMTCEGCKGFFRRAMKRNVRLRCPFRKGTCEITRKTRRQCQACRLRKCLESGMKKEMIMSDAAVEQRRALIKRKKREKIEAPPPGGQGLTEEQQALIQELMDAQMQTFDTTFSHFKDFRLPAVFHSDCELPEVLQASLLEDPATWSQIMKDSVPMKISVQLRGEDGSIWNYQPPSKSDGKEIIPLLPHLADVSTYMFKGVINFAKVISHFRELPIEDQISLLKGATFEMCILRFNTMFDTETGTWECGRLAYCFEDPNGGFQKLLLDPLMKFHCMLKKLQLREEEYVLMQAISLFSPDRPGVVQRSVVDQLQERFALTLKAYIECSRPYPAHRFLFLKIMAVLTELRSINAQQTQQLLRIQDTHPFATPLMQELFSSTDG
# [4] = qHTS assay to identify inhibitors of the type 1 interferon - major histocompatibility complex class I in skeletal muscle: Counter screen cell viability and HiBit confirmation (AID 1347412); conditions: iHSKM muscle cells + IFN-b, HiBiT or CellTiter-Glo, 24 h; Potency: HiBiT; Viability, at 45.9 µM (top of the series); further: nearly all actives have a fitted effect of over 60% in size; further: potency means the concentration at half of the fitted maximal effect
# Procedure, shortened: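 Duplicate plates, pinned identically: one read for HiBiT-tagged endogenous HLA-B luminescence, the other for ATP-content viability via CellTiter Glo. Cells were genome-engineered human myoblasts given 4 ng/ml IFN-b; compounds 12-pt, 1:3 from 46 uM final; 24 hr exposure.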
# [5] = at 45.9 µM (top of the series), tumour line B
# [6] = at 45.9 µM (top of the series), tumour line D
# [7] = at 46.1 µM (top of the series), tumour line C
smiles,measurement,setting,value
C[C@@H]1[C@@H]2Cc3ccc(O)cc3[C@@]1(C)CCN2CC1CC1,"activity, negative = cell killing",[1]; [5],-1.24%
same,"activity, negative = cell killing",[1]; [6],-18.9%
same,"activity, negative = cell killing",[1]; [7],6.7%
same,Potency,astro,inactive
C=CCC1(C(C)CCC)C(=O)N=C(S)NC1=O (stereo not drawn),"activity, negative = cell killing",[1]; [5],-7.88%
same,"activity, negative = cell killing",[1]; [6],-15.2%
same,"activity, negative = cell killing",[1]; [7],-10.6%
same,Potency,astro,inactive
O=P(O)(O)C(Cl)(Cl)P(=O)(O)O,"activity, negative = cell killing",[1]; [5],1.35%
same,"activity, negative = cell killing",[1]; [6],-11.3%
same,"activity, negative = cell killing",[1]; [7],-5.59%
same,Potency,astro,inactive
O=[N+]([O-])c1ccc(F)c([N+](=O)[O-])c1,"activity, negative = cell killing",[1]; [5],-29.6%
same,Potency,[1]; tumour line A,20 µM (active)
same,Potency,[1]; tumour line C,14.6 µM (active)
same,outcome,[2],inactive
CCC(=O)O[C@]1(c2ccccc2)CCN(C)C[C@H]1C,"activity, negative = cell killing",[1]; [5],-13.3%
same,"activity, negative = cell killing",[1]; [6],-17.1%
same,"activity, negative = cell killing",[1]; [7],-18.2%
same,Potency,astro,inactive
ClC1=C(Cl)[C@]2(Cl)[C@@H]3[C@H]4C[C@H]([C@@H]5O[C@H]45)[C@@H]3[C@@]1(Cl)C2(Cl)Cl,"activity, negative = cell killing",[1]; [5],-22%
same,Potency,[1]; tumour line A,11.2 µM (active)
same,Potency,astro,inactive
C[C@@H]([C@H](O)c1ccccc1)N(C)C,"activity, negative = cell killing",[1]; [5],-6.97%
same,"activity, negative = cell killing",[1]; [6],-5.32%
same,Potency,astro,inactive
CN1CCCC(=C(c2cccs2)c2cccs2)C1,"activity, negative = cell killing",[1]; [5],-10.4%
same,"activity, negative = cell killing",[1]; [6],-24.1%
same,Potency,astro,inactive
CCC/C=C/C=C/C(=O)O[C@H]1/C(=C/C(=O)OC)C[C@H]2C[C@H]([C@@H](C)O)OC(=O)C[C@H](O)C[C@@H]3C[C@H](OC(C)=O)C(C)(C)[C@](O)(C[C@@H]4C/C(=C/C(=O)OC)C[C@H](/C=C/C(C)(C)[C@]1(O)O2)O4)O3,"activity, negative = cell killing",[1]; [5],-7.48%
same,"activity, negative = cell killing",[1]; [6],-24.1%
same,Potency,astro,inactive
OC(c1ccccc1)(c1ccccc1)C1CN2CCC1CC2 (stereo not drawn),"activity, negative = cell killing",[1]; [5],-13.1%
same,Potency,[1]; tumour line A,12.6 µM (active)
same,Potency,astro,inactive
O=C1CCO1,"activity, negative = cell killing",[1]; [5],-1.82%
same,"activity, negative = cell killing",[1]; [6],6.37%
same,"activity, negative = cell killing",[1]; [7],-10.3%
same,Potency,astro,inactive
same,max response,[3],-3.35%
same,outcome,[2],inactive
CCCCCCCCOC(=O)c1ccccc1C(=O)OCCCCCCCC,"activity, negative = cell killing",[1]; [5],-18%
same,"activity, negative = cell killing",[1]; [6],6.99%
same,"activity, negative = cell killing",[1]; [7],-8.6%
same,Potency,astro,inactive
same,max response,[3],-1.02% and 3.16%
same,outcome,[2],inactive
CC(=O)O[C@H]1C[C@H](O[C@H]2[C@@H](O)C[C@H](O[C@H]3[C@@H](O)C[C@H](O[C@H]4CC[C@@]5(C)[C@H](CC[C@@H]6[C@@H]5C[C@@H](O)[C@]5(C)[C@@H](C7=CC(=O)OC7)CC[C@]65O)C4)O[C@@H]3C)O[C@@H]2C)O[C@H](C)[C@H]1O[C@@H]1O[C@H](CO)[C@@H](O)[C@H](O)[C@H]1O,Potency,astro,0.282 µM (active)
O=c1[nH]c(=O)n(Cl)c(=O)n1Cl,Potency,astro,inactive
same,max response,[3],-4.63%
same,outcome,[2],inactive
C[C@H]1CC[C@]2(NC1)O[C@H]1C[C@H]3[C@@H]4CC[C@H]5C[C@@H](O[C@@H]6O[C@H](CO)[C@H](O[C@@H]7O[C@H](CO)[C@@H](O)[C@H](O[C@@H]8OC[C@@H](O)[C@H](O)[C@H]8O)[C@H]7O[C@@H]7O[C@H](CO)[C@@H](O)[C@H](O)[C@H]7O)[C@H](O)[C@H]6O)CC[C@]5(C)[C@H]4CC[C@]3(C)[C@H]1[C@@H]2C,Potency,astro,3.16 µM (active)
CCN(CC)CCO[C@H]1CC[C@@]2(C)C(=CC[C@@H]3[C@@H]2CC[C@]2(C)C(=O)CC[C@@H]32)C1,Potency,astro,inactive
CNC(=O)Oc1ccccc1C(=O)Nc1ccccc1,Potency,astro,22.4 µM (active)
c1ccc2c(c1)[I+]c1ccccc1-2,Potency,[4],7.01 µM (active)
CO[C@H]1[C@@H](O)C[C@H](O[C@H]2[C@@H](O)C[C@H](O[C@H]3[C@@H](O)C[C@H](O[C@H]4CC[C@@]5(C)[C@H](CC[C@@H]6[C@@H]5C[C@@H](O)[C@]5(C)[C@@H](C7=CC(=O)OC7)CC[C@]65O)C4)O[C@@H]3C)O[C@@H]2C)O[C@@H]1C,Potency,astro,0.282 µM (active)
C[C@@H]1O[C@@H](O[C@H]2C[C@@H](O)[C@]3(CO)[C@@H]4C(CC[C@]3(O)C2)[C@@]2(O)CC[C@H]([C@@H]3COC(=O)C3)[C@@]2(C)C[C@H]4O)[C@H](O)[C@H](O)[C@H]1O (stereo partly drawn),Potency,[4],0.557 µM (active)
Cc1c2ccncc2c(C)c2c1[nH]c1ccccc12,Potency,[4],15.7 µM (active)
C[CH2][Hg][S]c1ccccc1C(=O)O,Potency,astro,1.58 µM (active)
N#CC1(N2CCCCC2)CCCCC1,Potency,astro,inactive
C[C@@H](Cc1ccccc1)NCCC(c1ccccc1)c1ccccc1,Potency,astro,inactive
O=C1CN=C(c2ccccc2)c2cc(Cl)ccc2N1CC1CC1,Potency,astro,inactive
Clc1ccccc1Cl,Potency,astro,inactive
same,max response,[3],6.34%
same,outcome,[2],inactive
O=C1CCCCC1CN1CCCCC1 (stereo not drawn),Potency,astro,inactive
C[C@]12CC[C@H](O)C[C@H]1CC[C@@H]1[C@@H]2CC[C@]2(C)[C@@H](c3ccc(=O)oc3)C[C@H]3O[C@]132,Potency,astro,1.58 µM (active)
Cc1ccccc1-n1c(C)nc2ccccc2c1=O,Potency,astro,inactive
CCC(C)(S(=O)(=O)CC)S(=O)(=O)CC,Potency,astro,inactive
NNC(N)=O,max response,[3],4.4%
same,outcome,[2],inactive
CC(=O)O[C@H]1C[C@H](O[C@H]2[C@@H](O)C[C@H](O[C@H]3[C@@H](O)C[C@H](OC4CC[C@@]5(C)[C@H](CC[C@@H]6[C@@H]5CC[C@]5(C)[C@@H](C7=CC(=O)OC7)CC[C@]65O)C4)O[C@@H]3C)O[C@@H]2C)O[C@H](C)[C@H]1O[C@@H]1O[C@H](CO)[C@@H](O)[C@H](O)[C@H]1O (stereo partly drawn),Potency,astro,0.251 µM (active)
CNc1ccc2oc(C[C@H]3O[C@@]4(CC[C@H]3C)O[C@H]([C@H](C)C(=O)c3ccc[nH]3)[C@H](C)C[C@H]4C)nc2c1C(=O)O,Potency,[4],2.49 µM (active)
O=[N+]([O-])c1cc(I)c(O)c(I)c1,Potency,astro,35.5 µM (active)
O=C(C[C@@H]1NCCC[C@H]1O)Cn1cnc2cc(Br)c(Cl)cc2c1=O,Potency,astro,inactive
CC1(C(=O)O)C2CCC(O2)C1(C)C(=O)O (stereo not drawn),Potency,[4],inactive
[Cl-].[Cl-].[Hg+2],Potency,astro,7.94 µM (active)
CN1C2CCC1CC(OC(c1ccccc1)c1ccc(Cl)cc1)C2 (stereo not drawn),Potency,astro,17.8 µM (active)
